Reference: article PMC5540273 (PLoS ONE, 2017)

Key:
Details in all cases: concentration: 1 μM, replicates: in singlicate; n = 1
[1] = system: TSSK3
[2] = system: TTK
[3] = system: TXK
[4] = system: TYK2(JH1domain-catalytic)
[5] = system: TYK2(JH2domain-pseudokinase)
[6] = system: TYRO3
[7] = system: ULK1
[8] = system: ULK2
[9] = system: ULK3
[10] = system: T1, VEGFR2
T1 construct: gene KDR
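Also: KINOMEscan kinase panel screen.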

SMILES | %Inh [1] [%] | %Inh [2] [%] | %Inh [3] [%] | %Inh [4] [%] | %Inh [5] [%] | %Inh [6] [%] | %Inh [7] [%] | %Inh [8] [%] | %Inh [9] [%] | %Inh [10] [%]
O=C1NC(=O)C(N2CCc3ccccc32)=C1c1cccc(Cl)c1 [SB-408010] | 0 | 39 | 0 | 4 | 0 | 0 | 0 | 0 | 14 | 6
Cc1cccc(-c2nc(Nc3ccc4ncsc4c3)c3ccccc3n2)n1 [GW867588] | 0 | 55 | 0 | 0 | 55 | 0 | 4 | 0 | 2 | 6
Cc1c(Cn2c(C)nn3c(=O)cc(N4CCOC(C)C4)nc23)cccc1C(F)(F)F (centres unmarked) [GSK2344444] | 0 | 6 | 0 | 13 | 0 | 0 | 34 | 0 | 15 | 0
CC(C)(C)n1cnc2c(N)ncnc21 [SKF-97359] | 45 | 0 | 0 | 21 | 1 | 0 | 0 | 0 | 0 | 0
Cc1nnc(-c2ccc3occ(-c4ccc(C(C)O)cc4)c3c2)o1 (centres unmarked) | 1 | 8 | 4 | 0 | 2 | 6 | 1 | 2 | 6 | 0
c1ccc(-c2n[nH]cc2-c2ccnc3ccccc23)nc1 [GW271431] | 22 | 4 | 4 | 17 | 10 | 0 | 0 | 0 | 1 | 12
Cc1cccc(Cn2ccn3c(=O)cc(N4CCOCC4)nc23)c1 [GSK2297542] | 17 | 62 | 0 | 0 | 26 | 8 | 2 | 0 | 10 | 0
Cc1nnc(-c2ccc(C)c(-c3ccc(C(=O)Nc4ccc(NS(C)(=O)=O)cc4)cc3)c2)o1 [GW702865] | 3 | 0 | 0 | 20 | 11 | 0 | 0 | 0 | 0 | 9
O=C(NCCNc1ccnc(Nc2ccc(F)cc2)n1)c1cc2ccccc2s1 [GSK1379874] | 22 | 0 | 100 | 0 | 21 | 0 | 3 | 0 | 1 | 0
CCc1ccnc(/C=C/c2n[nH]c3cc(Sc4ccccc4C(=O)NC)ccc23)c1 | 0 | 0 | 0 | 11 | 0 | 0 | 3 | 31 | 9 | 99.9
O=c1cc(N2CCOCC2)nc2n(Cc3cccc(Cl)c3Cl)c(C3CC3)nn12 [GSK2358994] | 0 | 0 | 7 | 11 | 0 | 35 | 0 | 10 | 0 | 0
CN1c2ccc(NCc3ccc(F)cc3)cc2-c2c(cnn2C)S1(=O)=O | 0 | 0 | 0 | 0 | 12 | 16 | 0 | 0 | 0 | 4
Fc1ccc(-c2nn3c(OCC(F)(F)F)cccc3c2-c2ccncc2)cc1 [GW514784] | 5 | 0 | 18 | 10 | 36 | 0 | 8 | 0 | 9 | 0
NS(=O)(=O)c1cccc(-c2ccc3nccc(-c4cccc(S(N)(=O)=O)c4)c3c2)c1 [GW867253] | 0 | 0 | 5 | 0 | 39 | 0 | 12 | 81 | 18 | 4
COc1ccc(Nc2ncc(C#N)c(Nc3ccccc3C(N)=O)n2)cc1N1CCN(C)CC1.Cl [GSK1558669] | 79 | 99.5 | 84 | 99.8 | 99.7 | 35 | 100 | 100 | 100 | 100
Cn1cc(-c2ccc3c(c2)CCN3C(=O)Cc2ccccc2Cl)c2c(N)ncnc21 [GSK2608885] | 7 | 17 | 85 | 33 | 0 | 100 | 6 | 0 | 6 | 82
CNc1ncnc2[nH]ncc12 [SKF-18355] | 0 | 0 | 0 | 15 | 27 | 0 | 11 | 42 | 14 | 1
